# Most compounds without a hit are left out; they make up all but 3.9% or so of the library.
# GALK inh: blocks human galactokinase activity | Purified GALK, Kinase-Glo residual ATP luminescence | AID 1868 | 270,000 compounds, 0.007% hits | Potency, µM (series often up to 57.5 µM), inactives show at the top dose activity change, negative = inhibition, usual class: inhibitors; note: potency is the fitted concentration of half-maximal effect; % is set by controls: 0 for no effect and ±100 for the full control effect
#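 The enzyme phosphorylates galactose (100 uM) using ATP (35 uM); inhibition is detected as higher residual ATP, quantified by bioluminescence after 1 h reaction at room temperature, pH 8.0.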
# Eya2 inh: blocks the phosphatase activity of human Eya2. recombinant Eya2, OMFP fluorescence dephosphorylation (OMFP is methylfluorescein phosphate). Potency, µM (series often up to 76.9 µM), inactives show at the top dose activity, negative = inhibition, actives largely listed as inhibitors. 330,000 compounds, 0.006% hits. AID 488837; note: potency is the fitted concentration of half-maximal effect; % is set by controls: 0 for no effect and ±100 for the full control effect
#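 Eya2 (0.2 uM) preincubated 10 min at ambient with compound, then OMFP substrate added at 50 uM; 10 min reaction in 50 mM HEPES pH 7.5, 50 mM NaCl, 5 uM MgCl2, 0.05% BSA, 1 mM DTT. Fluorescence read at Ex 485/Em 525 nm.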
# USP2a inh: USP2a (human) protease inhibition; O75604; USP2 core, Ub-CHOP2 coupled fluorogenic reporter, 485/531; Potency, µM (series often up to 38.3 µM), inactives show at the top dose activity change, negative = inhibition, most hits filed as inhibitors; 330,000 compounds, 0.01% hits;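 note: potency is the fitted concentration of half-maximal effect; plate controls were DMSO wells for no effect and full inhibition by NEM control for full effect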
# Target sequence (O75604 whole entry, looked up): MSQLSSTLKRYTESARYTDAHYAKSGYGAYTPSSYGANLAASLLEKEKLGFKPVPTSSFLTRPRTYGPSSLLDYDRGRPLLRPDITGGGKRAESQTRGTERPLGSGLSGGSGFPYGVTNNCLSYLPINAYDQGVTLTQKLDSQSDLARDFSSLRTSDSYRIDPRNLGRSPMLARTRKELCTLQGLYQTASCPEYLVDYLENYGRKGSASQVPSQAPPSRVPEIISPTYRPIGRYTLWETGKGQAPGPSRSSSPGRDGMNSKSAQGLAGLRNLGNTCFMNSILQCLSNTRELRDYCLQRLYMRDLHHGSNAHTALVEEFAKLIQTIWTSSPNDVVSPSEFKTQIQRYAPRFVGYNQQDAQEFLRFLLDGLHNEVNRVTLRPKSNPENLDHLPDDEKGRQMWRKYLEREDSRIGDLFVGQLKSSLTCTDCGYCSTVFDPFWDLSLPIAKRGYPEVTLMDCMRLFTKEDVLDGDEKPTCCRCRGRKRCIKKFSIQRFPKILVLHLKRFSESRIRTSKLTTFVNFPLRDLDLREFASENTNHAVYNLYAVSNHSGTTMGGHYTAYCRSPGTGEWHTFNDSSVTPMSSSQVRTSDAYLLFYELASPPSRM
#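 Cell-free coupled assay: 10nM USP2 core preincubated 30min RT with compound in Tris-HCl pH 8.0/CaCl2/CHAPS buffer, then 25nM Ub-CHOP2 and 25nM reporter substrate; fluorescence (Ex 485/Em 531) read after 60min RT, normalized to NEM inhibition, concentration-response curves fitted.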
# D1 potentiator: enhances dopamine response at the human D1 receptor. AID 504651. P21728. potentiation, % at 10 µM. 360,000 compounds, 0.036% hits. HEK293 TREx D1 cells, calcium flux, dopamine EC20 potentiation; in the data active = potentiation above about 30%; note: 0% is about no effect
# D1 antagonist: human D1 dopamine receptor antagonism | P21728 | HEK293 TREx D1 cells, calcium flux, dopamine EC80; hits give low values | activity change, negative = inhibition, % at 10 µM | 360,000 compounds, 3.2% hits | AID 504652; in the data active = activity change below about -30%; note: % is set by controls: 0 for no effect and ±100 for the full control effect
#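 Inducible Hek293 Trex D1 cells (tetracycline, overnight, 30 C). Calcium dye 30–90 min RT. Antagonist mode: EC80 dopamine added after 180 s compound read.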
# D1 agonist: human D1 receptor agonism | P21728 | HEK293 T-REx D1 cells, calcium flux, agonist mode | activation, % at 2 µM | 360,000 compounds, 1% hits | AID 504660; in the data active = activation above about 30%; note: 0% is about no effect
#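 Agonism was scored from calcium flux recorded over 180 s (1 read/s) after pintool compound addition, following a 10-cycle baseline. Cells were inducible force-coupled HEK293 TREx D1, plated overnight at 30 C and loaded with no-wash calcium dye.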
# * = called active by the depositor; ? = inconclusive; / = not tested or not shown. Unless noted, calls come from the whole dose curve; as a rule, active = well fitted inhibition curve with a large enough effect; inconclusive = small, poorly fitted or top-dose-only effect, or effect the other way; inactive = flat fitted curve, though single readings scatter.
SMILES,GALK inh,Eya2 inh,USP2a inh,D1 potentiator,D1 antagonist,D1 agonist
Clc1ccc(-c2cc(COc3ccccc3)on2)cc1,3%,3%,-1%,5,11,35*
CCCN1CCN(CCNC(=O)Nc2ccc(OC)c(OC)c2)CC1,/,/,/,-1,8,0
COc1ccc2oc(=O)c(-c3csc(/C(C#N)=C/c4ccc(F)cc4)n3)cc2c1,/,/,/,1,-31*,-1
CN1CCc2c(sc3c2C(=O)NC(c2ccc(OC(=O)c4ccccc4)cc2)N3)C1 (configuration not stated),/,/,/,-2,-10,114*
Cc1ccc2[nH]c(C)c(CCNC(=O)c3cc4cc(Br)ccc4oc3=O)c2c1,/,/,/,-2,9,-1
CCOc1ccc(NC(=O)N2CC=C(c3c[nH]c4ccccc34)CC2)cc1,/,/,/,-3,-35*,6
O=C(C1CCCN(S(=O)(=O)c2cccs2)C1)N1CCN(c2cccc(Cl)c2)CC1 (configuration not stated),/,/,/,-1,-20,6
COc1ccc(-c2cn3c(C)c(C(=O)N4CCc5ccccc5C4)sc3n2)cc1,/,?,1%,-7,-31*,4
CC(C)N(Cc1ccccc1)S(=O)(=O)c1ccc(-c2cc(C(F)(F)F)on2)s1,/,/,/,-1,-9,20
Clc1cccc(N2CCN(c3c4c(nc5nncn35)CCC4)CC2)c1,/,/,/,1,14,4
Cc1ccc(-n2c(=O)c3c(cnn3C)n(CC(=O)Nc3cc(C)ccc3C)c2=O)cc1,/,/,/,1,-11,0
CCOCCCNc1nc2c(C)cccn2c(=O)c1/C=C1\SC(=S)N(CC(C)C)C1=O,-2%,-8%,-1%,-4,-11,30*
CCOc1ccc(-c2cnc(NCc3cccc4ccccc34)n2CCOC)cc1,0%,-6%,0%,-6,-58*,18
Cc1ccc(/C=N/NC(=O)c2nnn(-c3nonc3N)c2-c2ccccc2)o1,1%,3%,0%,-4,-15,34*
O=C(Nc1cccc(C(=O)N2CCCc3ccccc32)c1)c1ccccc1,2%,-5%,3%,-8,-37*,1
COc1ccc(C(=O)c2ccc(Cl)cc2)c2ccccc12,2%,6%,0%,10,7,5
Cc1nc(COc2ccc(C(=O)NCc3ccccc3CN3CCCCC3)cc2)cs1,/,-2%,0%,4,-64*,34*
O=C(N/N=C/c1ccncc1)c1cc2c(ccc3ccccc32)o1,3%,-2%,0%,0,-32*,2
CCCCC(=O)Nc1cc(-c2cn3cccnc3n2)ccc1C,/,/,/,-3,8,1
Cc1cc(C(=O)CSc2nnc(-c3cccs3)o2)c(C)n1-c1ccccc1,1%,-5%,2%,2,-55*,2
COc1ccc(OCCSc2nnc(CCNC(=O)c3ccc(OC)cc3)n2C)cc1,-3%,13%,-1%,-8,8,1
CC1C(=O)N2CCCc3cc(S(=O)(=O)N4CCN(c5ccc(F)cc5)CC4)cc1c32 (configuration not stated),-6%,8%,4%,12,-46*,3
C[C@@H](O)[C@H]1C(=O)N2C(C(=O)O)=C(SCCN=CN)C[C@H]12,/,1%,/,/,/,/
Cc1ccccc1CNC(=O)CN1CCSc2ccccc21,/,/,/,-2,-31*,1
Cc1ccc(C)c(-n2cc(CNCCCn3cccn3)c(-c3ccccc3)n2)c1,11%,-4%,-4%,6,-7,40*
Cc1ccc(C)c(OCCC(=O)OCC(=O)Nc2ccc(N3CCOCC3)cc2)c1,/,21%,-1%,-5,-53*,9
Cc1ccccc1CNC(=O)c1ccc(Cl)c([N+](=O)[O-])c1,/,6%,1%,-3,-61*,12

# Source: PubChem (National Center for Advancing Translational Sciences (NCATS))
